# Activity calls are given as the source filed them.
# What was measured:
# [1] = E. coli DRC41 culture turbidity changes, primary screen, E. coli filamentation inducer project, strain DRC41, OD650, 48 h (AID 1152);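 note: E. coli MC1000 strain DRC41 lacking acrAB efflux pump and sulA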; conditions: E. coli DRC41 (acrAB sulA), higher = more signal, called active from +8 up or from −8 down
# [2] = small-molecule binders of probe aLefty1, primary screen, biochemical, small-molecule microarray, 635/667 nm fluorescence (AID 1153); conditions: higher = more signal;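 note: score merges spot fluorescence with signal-to-noise ratio from the scanned slide images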
# [3] = PSAC antagonists in infected red cells, primary screen, cell-based, P. falciparum Indochina, OD700, 1 h (AID 1154); conditions: P. falciparum Indochina infected RBC osmotic lysis, higher = more signal, called active from +8 up or from −8 down
# [4] = PSAC antagonists in infected red cells, primary screen, cell-based, P. falciparum Indochina, OD700, 2 h (AID 1155);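 note: lysis reports solute entry through the parasite surface anion channel PSAC; channel blockers reduce lysis of infected cells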; conditions: P. falciparum Indochina infected erythrocytes, osmotic lysis OD700; higher = more signal, called active from +8 up or from −8 down
# [5] = osmotic lysis modulators in infected erythrocytes, primary screen, PSAC antagonist project, cell-based, P. falciparum Indochina, OD700, 3 h (AID 1156); conditions: higher = more signal, called active from +8 up or from −8 down
# [6] = PSAC antagonists in infected red cells, primary screen, cell-based, P. falciparum Indochina, OD700, 18 h (AID 1157); conditions: P. falciparum Indochina infected erythrocytes, osmotic lysis OD700, 18 h; higher = more signal, called active from +8 up or from −8 down
# [7] = modulators of S6 phosphorylation in cells, primary screen, cell-based, A549, cytoblot, luminescence, serum-stimulated (AID 1158); conditions: A549 phospho-S6 cytoblot, 5 h, higher = more signal;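 note: serum-stimulated A549 lung adenocarcinoma cells; signal is phosphorylated S6 detected by cytoblot immunostaining with HRP secondary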
# [8] = biological target: NADPH oxidase 2 (Homo sapiens) (UniProt P04839); assay: NOX2-dependent H2O2 signal modulators, primary screen, NOX inhibitor project, cell-based, HEK293-NOX2, PMA-stimulated, Amplex Red fluorescence (AID 1159); conditions: 45 min, higher = more signal, called active from +8 up or from −8 down; note: test concentration not given here
# Chain of NADPH oxidase 2 (Homo sapiens) (P04839 whole entry, looked up): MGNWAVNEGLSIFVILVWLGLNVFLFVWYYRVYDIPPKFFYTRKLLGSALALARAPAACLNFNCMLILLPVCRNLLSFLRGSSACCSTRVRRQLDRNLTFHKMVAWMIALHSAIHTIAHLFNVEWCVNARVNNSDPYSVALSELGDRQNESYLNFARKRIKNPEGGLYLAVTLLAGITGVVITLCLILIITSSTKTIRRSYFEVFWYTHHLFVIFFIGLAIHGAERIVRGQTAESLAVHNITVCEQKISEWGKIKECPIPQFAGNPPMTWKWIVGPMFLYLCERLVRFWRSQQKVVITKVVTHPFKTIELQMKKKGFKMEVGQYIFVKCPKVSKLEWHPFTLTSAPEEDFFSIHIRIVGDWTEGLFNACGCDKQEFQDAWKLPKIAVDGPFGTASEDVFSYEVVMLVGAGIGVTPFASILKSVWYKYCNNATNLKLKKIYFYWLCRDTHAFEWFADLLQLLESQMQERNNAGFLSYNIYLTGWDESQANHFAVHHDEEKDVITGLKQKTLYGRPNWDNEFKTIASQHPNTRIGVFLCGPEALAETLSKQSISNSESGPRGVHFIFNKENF
# [9] = biological target: NADPH oxidase 4 (Homo sapiens) (UniProt Q9NPH5); assay: NOX4-dependent H2O2 signal modulators, primary screen, NOX inhibitor project, cell-based, HEK293-NOX4, tetracycline-induced, Amplex Red fluorescence (AID 1160); conditions: 45 min, higher = more signal, called active from +8 up or from −8 down
# Chain of NADPH oxidase 4 (Homo sapiens) (Q9NPH5 whole entry, looked up): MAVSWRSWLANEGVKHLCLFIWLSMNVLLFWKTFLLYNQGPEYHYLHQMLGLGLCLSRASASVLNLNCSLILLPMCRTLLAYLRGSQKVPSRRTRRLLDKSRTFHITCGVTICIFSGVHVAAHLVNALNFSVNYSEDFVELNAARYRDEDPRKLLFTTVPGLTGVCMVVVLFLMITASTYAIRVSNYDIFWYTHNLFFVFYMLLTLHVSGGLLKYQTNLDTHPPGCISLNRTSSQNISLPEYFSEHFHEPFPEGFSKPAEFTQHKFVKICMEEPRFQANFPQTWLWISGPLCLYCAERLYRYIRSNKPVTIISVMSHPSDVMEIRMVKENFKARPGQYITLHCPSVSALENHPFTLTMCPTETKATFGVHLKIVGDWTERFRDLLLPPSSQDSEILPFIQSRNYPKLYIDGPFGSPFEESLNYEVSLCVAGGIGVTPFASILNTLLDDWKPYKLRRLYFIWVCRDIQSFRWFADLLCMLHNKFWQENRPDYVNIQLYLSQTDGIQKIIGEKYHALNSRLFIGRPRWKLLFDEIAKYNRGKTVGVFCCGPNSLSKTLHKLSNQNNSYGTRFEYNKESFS
# [10] = biological target: NADPH oxidase 5 (Homo sapiens) (UniProt Q96PH1); assay: NOX5-dependent H2O2 signal modulators, primary screen, NOX inhibitor project, cell-based, HEK293-NOX5, Amplex Red fluorescence (AID 1161); conditions: HEK293-NOX5, ionomycin, 45 min, higher = more signal
# Chain of NADPH oxidase 5 (Homo sapiens) (Q96PH1 whole entry, looked up): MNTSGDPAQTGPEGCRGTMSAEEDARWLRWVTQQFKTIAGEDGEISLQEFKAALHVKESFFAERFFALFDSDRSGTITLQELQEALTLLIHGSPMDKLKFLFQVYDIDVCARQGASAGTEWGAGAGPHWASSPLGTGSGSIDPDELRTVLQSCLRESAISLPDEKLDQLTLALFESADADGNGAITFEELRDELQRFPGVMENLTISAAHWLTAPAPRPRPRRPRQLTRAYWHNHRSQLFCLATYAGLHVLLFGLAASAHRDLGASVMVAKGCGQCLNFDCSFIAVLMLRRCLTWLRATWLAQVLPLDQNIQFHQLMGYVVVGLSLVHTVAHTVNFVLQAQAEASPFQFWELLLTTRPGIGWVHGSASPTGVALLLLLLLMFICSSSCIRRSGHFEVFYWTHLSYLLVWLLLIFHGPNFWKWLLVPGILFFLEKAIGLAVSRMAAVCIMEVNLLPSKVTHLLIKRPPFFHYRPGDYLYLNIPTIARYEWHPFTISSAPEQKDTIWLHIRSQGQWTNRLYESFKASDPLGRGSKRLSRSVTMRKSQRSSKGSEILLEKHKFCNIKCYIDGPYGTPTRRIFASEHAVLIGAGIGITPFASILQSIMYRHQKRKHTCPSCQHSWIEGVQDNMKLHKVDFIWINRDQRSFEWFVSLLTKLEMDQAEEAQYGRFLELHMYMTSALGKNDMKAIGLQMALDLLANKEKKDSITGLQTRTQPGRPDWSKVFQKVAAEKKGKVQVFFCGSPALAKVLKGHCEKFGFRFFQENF
Structure (SMILES),z-score [1],composite z-score [2],z-score [3],z-score [4],z-score [5],z-score [6],z-score [7],z-score [8],z-score [9],z-score [10]
COCCCNC(=O)[C@@H]1c2ccccc2C(=O)N(Cc2ccccc2)[C@H]1c1ccc(CO)cc1,-0.134 (inactive),0.603,0.481 (inactive),-0.307 (inactive),0.239 (inactive),0.129 (inactive),-0.0034,-0.694 (inactive),0.572 (inactive),-2.19
CCOC(=O)C1=CC[C@@H](c2ccccc2)N(S(=O)(=O)c2ccc(C)cc2)[C@H]1c1ccc(CC)cc1,-0.688 (inactive),0.166,0.874 (inactive),0.991 (inactive),-0.862 (inactive),0.361 (inactive),-0.253,0.711 (inactive),0.029 (inactive),0.46
CCCC=C(CCC)[C@@H](NS(=O)(=O)c1ccc(Cl)cc1)c1ccc(C(=O)OC)cc1,-1.01 (inactive),0.523,-0.556 (inactive),-0.914 (inactive),-0.338 (inactive),-1.93 (inactive),0.631,0.0199 (inactive),0.249 (inactive),1.39
C=C(/C(=C/C[C@H](OC(=O)c1ccncc1)c1ccc(OCCO)cc1)c1cc(C(=O)OC)ccc1OC)C(C)C,0.936 (inactive),0.0455,14.5 (active),1.19 (inactive),1.29 (inactive),-1.07 (inactive),0.622,-1.78 (inactive),-0.754 (inactive),-2.43
O=C(CS)NCCCCCNC(=O)[C@H]1C[C@H]2C(=O)NCC(=O)N2[C@H]1c1cccc(OCCO)c1,1.43 (inactive),-0.142,0.0198 (inactive),-0.851 (inactive),-4 (inactive),-2.1 (inactive),-0.61,0.448 (inactive),1.08 (inactive),0.664
O=C1NC(=O)C2C1C=CC(C(O)C1CC=CCC1)N2Nc1ccccn1 (stereo not given),-0.629 (inactive),-0.0172,-0.158 (inactive),-0.0567 (inactive),0.0677 (inactive),0.288 (inactive),-0.259,-2.27 (inactive),-2.52 (inactive),-1.61
COc1ccccc1CN1C(=O)c2ccccc2[C@@H](C(=O)NCc2ccccc2)[C@@H]1c1ccc(CO)cc1,-0.0367 (inactive),0.148,1.8 (inactive),0.566 (inactive),0.708 (inactive),0.205 (inactive),0.161,-1.11 (inactive),0.148 (inactive),-0.707
C=CCNC(=O)[C@@H]1[C@H]2C(=O)O[C@H](c3ccccc3)[C@H](c3ccccc3)N2[C@H](c2ccc(OCCO)cc2)[C@@]12C(=O)N(C(=O)OCCOC)c1ccc(C#CCC(C(=O)OC)C(=O)OC)cc12,-0.314 (inactive),0.404,7.08 (inactive),1.72 (inactive),-0.211 (inactive),0.581 (inactive),-0.0943,2.26 (inactive),1.2 (inactive),1.37
C=CCOC(=O)[C@H]1[C@@H]2C(=O)O[C@@H](c3ccccc3)[C@@H](c3ccccc3)N2[C@@H](c2ccc(OCCOC(=O)[C@@H]3C[C@@H]4C(=O)N5CCC[C@H]5C(=O)N4[C@@H]3c3cccc(OCCO)c3)cc2)[C@]12C(=O)Nc1ccc(I)cc12,-0.811 (inactive),1.53,4.52 (inactive),2.5 (inactive),1.25 (inactive),1.5 (inactive),-0.679,1.86 (inactive),0.833 (inactive),1.49
CC(C)CN1C(=O)[C@@]2(c3ccc([N+](=O)[O-])cc3)CC(=O)N(C3CCCCC3)[C@@H]2c2ccc(CO)cc21,0.511 (inactive),-0.191,0.531 (inactive),0.437 (inactive),0.0909 (inactive),0.523 (inactive),-0.277,-0.717 (inactive),-0.778 (inactive),-0.209
CCCCC(=C=CC[C@H](O)c1cccc(OCCO)c1)C[C@H](O)c1ccccn1,1.81 (inactive),-0.272,13.6 (active),0.938 (inactive),1.09 (inactive),-0.676 (inactive),1.54,-1.12 (inactive),-0.337 (inactive),-1.75
O=C1C2C=CC(C(O)C=Cc3ccc([N+](=O)[O-])cc3)N(Nc3ccccc3F)C2C(=O)N1c1ccccc1 (stereo not given),-1.37 (inactive),0.329,13.1 (active),3.11 (inactive),0.105 (inactive),1.59 (inactive),-0.832,-1.43 (inactive),-3.02 (inactive),-3.26
CC(C)(C)OC(=O)CC[C@]1(C(=O)NCCN2CCOCC2)COC(c2ccc(OCCCO)cc2)=N1,1.04 (inactive),0.319,18.7 (active),2.01 (inactive),0.0229 (inactive),0.791 (inactive),-0.395,-2.08 (inactive),0.08 (inactive),-0.137
C[N+](C)(C)CCCC[C@@H]1NC(=O)[C@@H]2C[C@H](C(=O)NCCCCCN)[C@H](c3ccc(O)cc3)N2C1=O,1.31 (inactive),0.906,0.455 (inactive),0.0158 (inactive),-0.284 (inactive),-1.78 (inactive),0.612,-0.102 (inactive),-0.316 (inactive),1.33
OCCCC1=CC(C2CC2)N(Cc2cccc(OC(F)(F)F)c2)CC1 (stereo not given),-0.469 (inactive),-0.0813,1.82 (inactive),0.539 (inactive),0.982 (inactive),0.675 (inactive),0.473,-1.2 (inactive),-0.822 (inactive),-1.48
COC(=O)[C@@]1(Cc2ccc(F)cc2)[C@H]2c3cc(C(=O)N(C)C)n(Cc4ccc(C)o4)c3C[C@H]2CN1C(=O)c1ccccc1,-0.92 (inactive),2.34,5.03 (inactive),1.73 (inactive),0.951 (inactive),1.3 (inactive),-0.239,0.455 (inactive),0.056 (inactive),0.604
CCOC(=O)C1=CCC(c2ccc(F)cc2)N(S(=O)(=O)c2ccc(C)cc2)C1 (stereo not given),-1 (inactive),-0.147,1.44 (inactive),0.952 (inactive),-0.421 (inactive),0.363 (inactive),-0.566,0.396 (inactive),-0.0222 (inactive),0.315
C#CCN1[C@H](/C=C/C2CC2)[C@H](Cc2ccccc2)OC(=O)[C@@H]1Cc1ccccc1,-0.625 (inactive),-0.306,0.128 (inactive),0.224 (inactive),-0.491 (inactive),-0.16 (inactive),0.0807,-0.263 (inactive),-0.367 (inactive),-1.98
O=C1[C@@]23C=C(Br)[C@H](C[C@@H]2COC3)[C@]12CO2,-0.508 (inactive),0.151,0.483 (inactive),-0.0352 (inactive),-0.103 (inactive),-0.334 (inactive),0.424,0.447 (inactive),-1.92 (inactive),-4.05
CC(C)NC(=O)[C@@]1(Cc2ccccc2I)c2ccccc2C(=O)N(Cc2ccccc2Cl)[C@H]1c1ccc(CO)cc1,-0.522 (inactive),0.223,10.7 (active),1.77 (inactive),0.614 (inactive),1.06 (inactive),0.026,0.284 (inactive),0.904 (inactive),0.774
COc1ccc([Si](C)(C)[C@@H]2[C@@H](CC(=O)N3Cc4ccccc4C[C@H]3CO)O[C@]3(C(=O)N(Cc4cccc(N5CCC5=O)c4)c4ccccc43)[C@H]2C)cc1,-0.879 (inactive),0.199,2.84 (inactive),1.09 (inactive),-0.2 (inactive),0.917 (inactive),0.275,-0.355 (inactive),0.912 (inactive),2.11
COC(=O)c1c(CC[C@@H](CO)NC(=O)N[C@H](Cc2ccccc2)Cn2cc(-c3ccccn3)nn2)oc(C(C)=O)c1C(=O)OC,-0.72 (inactive),-0.194,27.1 (active),12.7 (active),0.729 (inactive),1.41 (inactive),0.032,-1.52 (inactive),0.594 (inactive),1.24
CC(C)CCC[C@@H](C)[C@H]1CC[C@@]2(C)C3=C(CC[C@]12C)[C@@]1(C)CC[C@H](OC(=O)c2ccc(C(F)(F)F)nc2)C(C)(C)C1CC3 (stereo not given in full),3.47 (inactive),-0.155,-1.05 (inactive),-0.693 (inactive),0.103 (inactive),-2.61 (inactive),2.5,-0.971 (inactive),0.129 (inactive),0.933
CCCCCCc1nc(-c2ccc(-c3ccc(Cl)c(Cl)c3)o2)c(C)c2c1[Si](C(C)C)(C(C)C)OC2,-0.369 (inactive),-0.198,1.88 (inactive),-0.712 (inactive),0.627 (inactive),-1.57 (inactive),1.7,-4.51 (inactive),-2.74 (inactive),-4.66
COc1ccc([Si](C)(C)[C@H]2[C@H](CCO)O[C@@]3(C(=O)N(Cc4ccccc4)c4ccc(N5CCCCC5=O)cc43)[C@@H]2C)cc1,0.663 (inactive),0.0844,6.61 (inactive),2.24 (inactive),1.45 (inactive),1.72 (inactive),0.204,-1.16 (inactive),0.636 (inactive),1.81
CCC(CC)C(O)C1C=CC2C(=O)N(c3ccccc3)C(=O)C2N1Nc1ccccc1 (stereo not given),0.878 (inactive),0.947,4.73 (inactive),0.696 (inactive),0.301 (inactive),0.95 (inactive),-0.709,-0.588 (inactive),-3.29 (inactive),-3.4
COCCCNC(=O)[C@@]1(CCS(=O)(=O)c2ccccc2)N=C(c2ccc(OCCCO)cc2)O[C@H]1c1ccccc1N=[N+]=[N-],1.12 (inactive),0.517,29.4 (active),21 (active),1.28 (inactive),0.425 (inactive),1.62,-5.07 (inactive),-2.78 (inactive),-2.11
